# Rab9 prom act = Rab9 promoter activation | 320,000 tested, 2.8% active | Potency, µM (top dose mostly 9.22 µM), without a hit: top-dose activation, negative = inhibition, hits mostly activators | Huh7 Rab9 promoter-luciferase reporter, luminescence, 24 h; note: % of control where 0% means no effect; nearly all actives have a fitted effect of over 60% in size
#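 Huh7 cells stably carrying a Rab9 promoter-luciferase reporter, 1500 cells per well in OP-MEM I with 10% FBS, treated with compound 24 hours at 37C. Luciferase activity read by luminescence after 10 minutes with Amplite reagent.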
# NPC1 prom act = activators of NPC1 promoter. Huh7 NPC1 promoter luciferase reporter, 24 h. Potency, µM (series often up to 9.22 µM), for the others: top-dose activation, usual class: activators. 320,000 tested, 2.4% active. AID 485313; note: % of control where 0% means no effect; nearly all actives have a fitted effect of over 60% in size
#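 Luminescence read-out of NPC1 promoter-driven luciferase in stably transfected Huh7 cells; compounds delivered in DMSO and left 24 h at 37C, 5% CO2, qHTS titration format.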
# p53 reactivator = re-activators of mutant p53; 320,000 tested, 0.063% active; Potency, µM (titrated, usually from 92.2 µM), for the others: top-dose activity change, positive = activation, most hits filed as activators; H1299 p53-A138V BP100-luciferase reporter, luminescence, 24 h; note: % of control where 0% means no effect; nearly all actives have a fitted effect of over 45% in size
#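 H1299 (p53-null), stable ts p53-A138V + BP100-Luc; 1000 cells/well, Opti-MEM/10% FBS; cpd 4 pt, 1:5; 24 h, 37 deg C, 5% CO2; detection reagent 10 min RT; luminescence.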
# ELG1 genotox = genotoxicity induction in ELG1-luciferase HEK293T cells; Potency, µM (series often up to 46 µM), without a hit: top-dose activity change, positive = activation, usual class: activators; 330,000 tested, 1.3% active; AID 504466; HEK293T ELG1-luciferase reporter, luminescence, 16 h; note: % of control where 0% means no effect; nearly all actives have a fitted effect of over 60% in size
#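 16 hr compound incubation (37 °C, 5% CO2) of HEK293T cells carrying luciferase-tagged ELG1; luciferase then measured by ONE-Glo luminescence after 30 min at RT.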
# FLuc counter = firefly luciferase modulation, counter-screen for miR-21 project | Potency, µM (top dose mostly 57.5 µM), for the others: at the highest dose activity change, negative = inhibition, most hits filed as inhibitors | 360,000 tested, 6.9% active | purified FLuc, Km substrates, luminescence inhibition | P08659 | AID 588342;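 note: plate controls were vehicle for no effect and reference inhibitor for full effect; nearly all actives have a fitted effect of over 55% in size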
# Target sequence (P08659 whole entry, looked up): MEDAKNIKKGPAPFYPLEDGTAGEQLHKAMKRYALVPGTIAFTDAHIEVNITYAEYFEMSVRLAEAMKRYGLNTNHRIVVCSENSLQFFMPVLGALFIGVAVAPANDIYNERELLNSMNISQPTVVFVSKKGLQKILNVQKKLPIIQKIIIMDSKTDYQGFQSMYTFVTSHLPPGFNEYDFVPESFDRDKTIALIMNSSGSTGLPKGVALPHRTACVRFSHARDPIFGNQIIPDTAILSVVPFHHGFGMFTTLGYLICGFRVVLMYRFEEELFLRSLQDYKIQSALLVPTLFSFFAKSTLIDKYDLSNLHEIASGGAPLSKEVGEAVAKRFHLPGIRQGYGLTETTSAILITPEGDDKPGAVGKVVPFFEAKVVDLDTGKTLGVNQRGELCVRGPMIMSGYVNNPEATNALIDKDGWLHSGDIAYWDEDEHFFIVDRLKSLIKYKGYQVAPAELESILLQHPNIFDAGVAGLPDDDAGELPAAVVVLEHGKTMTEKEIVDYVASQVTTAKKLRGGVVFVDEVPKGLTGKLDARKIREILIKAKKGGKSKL
#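 Biochemical qHTS of compounds, final roughly 60 µM downward over six points, against 10 nM purified firefly luciferase using Km concentrations of substrates (10 uM D-luciferin, 10 uM ATP) in Tris acetate pH 7.5 buffer; luminescence output.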
# SMN2 splice up = SMN2 splice variant enhancement. AID 1458. Potency, µM (series often up to 46.1 µM), inactives show top-dose activity change, positive = activation, actives largely listed as activators. 210,000 tested, 2.8% active. HEK293 SMN2-luciferase splicing reporter, luminescence, 30-36 h; note: % of control where 0% means no effect; nearly all actives have a fitted effect of over 55% in size
#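 HEK293 cells carry an SMN2 minigene-luciferase reporter in which exon 7 inclusion puts luciferase in frame. Cells were seeded at 2000 cells/well, attached for 10-12 hours, then exposed to compounds for 30-36 hours at 37C before ONE-Glo luminescence.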
# Numbers without * were called inactive; ? = inconclusive; · = no result shown; [ ] = remark or other dose. Only some compounds are listed: those with a hit (about 7.3% of all), similar ones and a draw of the others. Calls come from the whole dose curve; as a rule, active = well fitted curve in the direction sought with a large enough effect; inconclusive = small, poorly fitted or top-dose-only effect, or another doubt; inactive = no such curve, though single readings can be large; an effect the other way counts as inactive or inconclusive. Potency is the fitted concentration of half-maximal effect.
SMILES,Rab9 prom act,NPC1 prom act,p53 reactivator,ELG1 genotox,FLuc counter,SMN2 splice up
Cc1cc(C(=O)COC(=O)c2ccco2)c(C)n1Cc1ccco1,1.4µM*,?,7%,2.6µM*,0.21µM*,13%
CCOC(=O)c1cc(C)n(CC2CCC(C(=O)Nc3cccc(C)c3)CC2)c1C (stereo unspecified),·,·,·,·,-19%,·
COc1cccc(OCc2cc(C(=O)N3CCN(c4ccccc4O)CC3)no2)c1,3.2µM*,2.8µM*,13%,?,12µM*,·
Cc1cnn(C(=O)c2cc(-c3ccccc3)nc3ccccc23)c1,8%,2%,0%,-3%,17µM*,7%
CCCSc1ncc(Cl)c(C(=O)Nc2sc3c(c2C(=O)OC)CCCC3)n1,·,·,·,·,1%,2%
Cc1ccc(/C=N/NC(=O)c2ccc3ccccc3c2)s1,-11%,-20%,4%,?,27µM*,·
COc1ccc(CNC(=O)Cn2c(=O)oc3cc(S(=O)(=O)N4CCCCCC4)ccc32)cc1,·,·,·,·,-11%,·
COc1ccc(-n2cc(CNCc3cccnc3)c(-c3cccc(F)c3)n2)cc1,-4%,1%,-1%,-6%,9.5µM*,·
O=c1[nH]c2ccccc2nc1/C=C/c1ccc(F)cc1,4µM*,3.2µM*,10%,21%,2.4µM*,·
O=C(NCc1csc(-c2cccs2)n1)c1ccccc1,23%,?,8%,12%,?,·
CC1(C)CC(=O)c2cnc(N3CCN(c4ccccc4)CC3)nc2C1,-8%,-4%,2%,-6%,-13%,-55%
Cc1cccc(NC(=O)Cn2c(=O)c3cccn3c3ccccc32)c1C,·,·,·,·,-4%,·
Cc1ccc(N2CCN(/N=C/C=C/c3ccccc3)CC2)cc1,2%,-3%,-1%,1%,-1%,-15%
CCn1c(CCCOc2ccc(Cl)cc2Cl)nnc1SCC(=O)Nc1cccc(F)c1,-5%,1%,5%,0%,9.5µM*,8%
CC(C)C(=O)Nc1ccc(-c2nc3ncccc3o2)cc1,0.5µM*,0.5µM*,·,?,4.3µM*,·
c1ccc2ncc(-n3cnnn3)cc2c1,0%,7%,0%,10%,-4%,-5%
Cc1cc(C)c(C)c(OCC(=O)O/N=C(\N)c2cccnc2)c1,0%,-5%,1%,-5%,6%,·
CC(C)(C)c1ccc(-c2noc(CCC(N)=O)n2)cc1,-32%,-26%,-4%,-11%,6µM*,-43%
COc1ccc2nc(N3C(=O)CC(C(C)c4ccccc4)C3=O)sc2c1 (stereo unspecified),0%,0%,4%,-1%,21µM*,·
CC(C)(C)c1ccc(C2CC2C(=O)N/N=C\c2ccc[nH]2)cc1 (stereo unspecified),-60%,-40%,4%,22%,17µM*,·
O=C(CSc1ncc2c(n1)-c1ccccc1N(Cc1ccc(Cl)cc1)S2(=O)=O)c1ccc(Cl)cc1,·,·,·,·,-4%,·
CC(=O)c1ccc(NC(=O)Nc2nnc(N3CCCC(C)C3)s2)cc1 (stereo unspecified),·,·,·,·,-6%,·
Cc1cc(N=Nc2c(O)c3ccccc3[nH]c2=O)ccc1N=Nc1ccc(C(=O)N(C)C)cc1,?,?,9%,17%,?,·
C=CCOC(=O)N[C@H](/C(C(=O)OC)=C(\C)NCc1ccccc1)c1cccc(OC)c1,·,·,·,·,·,-13%
CCOC(=O)c1[nH]cnc1N=Nc1c(O)ccc2ccccc12,-24%,-8%,23%,?,?,-96%
SMILES,Rab9 prom act,NPC1 prom act,p53 reactivator,ELG1 genotox,FLuc counter,SMN2 splice up
COc1ccc(CC(=O)Nc2cc(C)on2)cc1,1%,-5%,?,0%,-6%,12%
CCOC(=O)c1c(NC(=O)c2c(-c3ccccc3)noc2C)sc(C)c1-c1ccccc1,21%,-11%,8%,-9%,-1%,0.71µM*
COc1ccccc1N1CCN(/N=C/c2ccccc2C(=O)O)CC1,2%,-2%,26%,-7%,19µM*,·
CCCCCCCC/C=C\CCCCCCCC(=O)NC(C)C(=O)O (stereo unspecified),·,·,·,·,·,11%
O=C(CSC1=Nc2ccccc2N=C(c2ccc(F)cc2)C1)NCc1ccccc1Cl,·,·,·,·,1%,·
O=[N+]([O-])c1cc(C(F)(F)F)ccc1NCCc1c[nH]c2ccccc12,2%,1%,40µM*,-1%,-17%,-30%
CN(C)CCCNc1cc(-c2ccccc2)nc2cc(-c3cccc(F)c3)nn12,1%,1%,·,23%,0%,·
Cc1ccc(NC(=O)C(=O)NCC(c2cccnc2)N2CCN(c3ccccc3F)CC2)cc1Cl (stereo unspecified),·,·,·,·,-2%,·
COc1cc(/C=C2/C(=N)N3C(c4ccccc4)=CSC3=NC2=O)ccc1OCC(=O)O,1%,9%,6%,-4%,27µM*,·
O=C1CC(c2ccccc2)Oc2cc(O)cc(O)c21 (stereo unspecified),14%,21%,12%,?,17µM*,·
COc1cc(-c2nc(Cn3nnc(C(=O)Nc4cc(C)cc(C)c4)c3C)c(C)o2)cc(OC)c1OC,·,·,·,·,-11%,-5%
Cc1ccc2nc(-c3ccccc3)oc(=O)c2c1,2%,-7%,?,5%,3.8µM*,·
